# From PubChem BioAssay (NCATS)
# Records with an inconclusive call do not appear. Values without a mark were called inactive. Calls of active or inactive are those of the source. Calls come from the whole dose curve; as a rule, active = well fitted inhibition curve with a large enough effect; inconclusive = small, poorly fitted or top-dose-only effect; inactive = flat fitted curve, though single readings scatter.
# System: astro (control astrocytes)
# Assay: Drug repurposing screens with cells derived from glioblastoma tumor samples (AID 1345199); note: nearly all actives have a fitted effect of over 40% in size
# Conditions: viability, ATP luminescence, 48 h; series mostly up to 45.9 µM; activity, negative = cell killing: at the top concentration
# Experimental: CD133+ cells were isolated from GBM patient biopsies and cultured as neurospheres. Neurospheres from four patients were used to screen the NCATS pharmaceutical collection (NPC) library of approved drugs and bioactive compounds. […] The neurospheres were incubated with drugs for 48 hours in 1536-well format, then assayed with an ATP content cell viability assay. […] These hits were cherry picked to confirm activity in the four original GBM lines screened plus three other slower growing GMB lines (unable to yield enough cells for a full primary screen). Variable activities of the confirmed primary hits in the different GBM patient lines were observed. The patient line 206 responded to the greatest number of compounds and line 923 responded to the least amount of active compounds.
# % is set by controls: 0 for no effect and ±100 for the full control effect; potency is the fitted concentration of half-maximal effect.
Compound,"activity, negative = cell killing",Potency
CS(=O)(=O)Nc1ccc([N+](=O)[O-])cc1Oc1ccccc1,-11.7% [at 21.2 µM],
OCCN1CCN(CCCN2c3ccccc3Sc3ccc(C(F)(F)F)cc32)CC1,,22.4 µM (active)
Cc1cn([C@H]2C[C@H](N=[N+]=[N-])[C@@H](CO)O2)c(=O)[nH]c1=O,,inactive
NC(=O)OCC(COC(N)=O)c1ccccc1,-5.76%,
COc1ccc2[nH]cc(CCNC(C)=O)c2c1,-7.97%,
Clc1ccc2nsnc2c1NC1=NCCN1,-21.5%,
C[C@H]1c2cccc(O)c2C(O)=C2C(=O)[C@]3(O)C(O)=C(C(N)=O)C(=O)[C@@H](N(C)C)[C@@H]3[C@@H](O)[C@@H]21,-2.25%,
COc1ccccc1OCCNCC(O)COc1cccc2[nH]c3ccccc3c12 (stereo not given),-20.3%,
N[C@@H](Cc1c[nH]c2ccc(O)cc12)C(=O)O,-18.3%,
O=C(c1ccc(OCCN2CCCCC2)cc1)c1c(-c2ccc(O)cc2)sc2cc(O)ccc12,,17.8 µM (active)
NCCCCCC(=O)O,-15.9% [at 21.2 µM],
NS(=O)(=O)c1cc2c(cc1Cl)NCNS2(=O)=O,-9.49%,
CCOC(=O)c1ncn2c1CN(C)C(=O)c1cc(F)ccc1-2,-11.2%,
Cn1c(=O)c2[nH]cnc2n(C)c1=O,-7.48%,
O=c1c(-c2ccc(O)cc2)coc2cc(O)cc(O)c12,,10 µM (active)
CC(C)(C)C(=O)Oc1ccc(S(=O)(=O)Nc2ccccc2C(=O)NCC(=O)O)cc1,-14.5%,
COc1ccc2c(c1)c(CC(=O)O)c(C)n2C(=O)c1ccc(Cl)cc1,-20.9%,
Fc1ccc([C@@H]2CCNC[C@H]2COc2ccc3c(c2)OCO3)cc1,,22.4 µM (active)
Nc1c2c(nc3ccccc13)CCCC2,-25.5%,
CC1(C)O[C@H]2CC(=O)OC[C@]23[C@H]2CC[C@@]4(C)[C@H](c5ccoc5)OC(=O)[C@H]5O[C@]54[C@]2(C)C(=O)C[C@@H]13,-10.7%,

Compound,"activity, negative = cell killing",Potency
CC1COc2c(N3CCN(C)CC3)c(F)cc3c(=O)c(C(=O)O)cn1c23 (stereo not given),-12.6%,
NCCS(=O)(=O)O,3.28%,
Cc1ccc(-c2cc(C(F)(F)F)nn2-c2ccc(S(N)(=O)=O)cc2)cc1,10%,
CC(C)NCC(O)c1ccc(O)c(O)c1 (stereo not given),-13.7%,
COc1cc2nc(N3CCN(C(=O)C4COc5ccccc5O4)CC3)nc(N)c2cc1OC (stereo not given),-22.3%,
CN(C)C(=N)N=C(N)N,-6.67% [at 21.2 µM],
Cc1cc(C(C)(C)C)cc(C)c1CC1=NCCN1,-14.6% [at 21.2 µM],
CN(C)CCC=C1c2ccccc2C=Cc2ccccc21,-19.8%,
COc1cc2nc(N(C)CCCNC(=O)C3CCCO3)nc(N)c2cc1OC (stereo not given),-4.13% [at 21.2 µM],
C[C@](N)(Cc1ccc(O)c(O)c1)C(=O)O,-19.1%,
CC12CC3CC(C)(C1)CC(N)(C3)C2,-3.28%,
Cc1ccc(C(=O)Nc2ccc(S(=O)(=O)O)c3cc(S(=O)(=O)O)cc(S(=O)(=O)O)c23)cc1NC(=O)c1cccc(NC(=O)Nc2cccc(C(=O)Nc3cc(C(=O)Nc4ccc(S(=O)(=O)O)c5cc(S(=O)(=O)O)cc(S(=O)(=O)O)c45)ccc3C)c2)c1,-26.1%,
CN(C)c1nc(N(C)C)nc(N(C)C)n1,-18.4% [at 21.2 µM],
CC(C)(Oc1ccc(C2CC2(Cl)Cl)cc1)C(=O)O (stereo not given),-13.2%,
COc1nc(C)nc(Cl)c1NC1=NCCN1,-7.68% [at 21.2 µM],
CN1CCN2c3ccccc3Cc3ccccc3C2C1 (stereo not given),,20 µM (active)
COc1ccc(C2CNC(=O)C2)cc1OC1CCCC1 (stereo not given),-25.9% [at 21.2 µM],
CC[N+](CC)(CC)CCOc1cccc(OCC[N+](CC)(CC)CC)c1OCC[N+](CC)(CC)CC,-18.4%,
Cc1cn([C@H]2C=C[C@@H](CO)O2)c(=O)[nH]c1=O,-15.2%,
COc1ccccc1N1CCN(CC(O)COc2cccc3ccccc23)CC1 (stereo not given),-27.3%,
